Measurements published in PubChem BioAssay AID1851 (National Center for Advancing Translational Sciences (NCATS), 2009).
The whole screen tested about 16,000 compounds, of which about 5,800 (36%) were called active. Roughly 23% stayed inconclusive and do not appear here. The call rests on the fitted dose curve; in most records, active means well fitted curve in the direction sought with a large enough effect; inconclusive means small, poorly fitted or top-dose-only effect, or effect the other way; inactive means no such curve, though single readings can be large or run the other way. This is one part of the list.
On the % scale 0 is the no-effect control and ±100 the full control effect.

What follows are compounds tested against Cytochrome P450 2C19 (Homo sapiens) (UniProt P33261) (assay: Cytochrome panel assay with activity outcomes). Settings: recombinant CYP, pro-luciferin dealkylation, luminescence, p450-cyp2c19; series mostly up to 57.1 µM.
Sequence of Cytochrome P450 2C19 (Homo sapiens) (P33261 whole entry, looked up): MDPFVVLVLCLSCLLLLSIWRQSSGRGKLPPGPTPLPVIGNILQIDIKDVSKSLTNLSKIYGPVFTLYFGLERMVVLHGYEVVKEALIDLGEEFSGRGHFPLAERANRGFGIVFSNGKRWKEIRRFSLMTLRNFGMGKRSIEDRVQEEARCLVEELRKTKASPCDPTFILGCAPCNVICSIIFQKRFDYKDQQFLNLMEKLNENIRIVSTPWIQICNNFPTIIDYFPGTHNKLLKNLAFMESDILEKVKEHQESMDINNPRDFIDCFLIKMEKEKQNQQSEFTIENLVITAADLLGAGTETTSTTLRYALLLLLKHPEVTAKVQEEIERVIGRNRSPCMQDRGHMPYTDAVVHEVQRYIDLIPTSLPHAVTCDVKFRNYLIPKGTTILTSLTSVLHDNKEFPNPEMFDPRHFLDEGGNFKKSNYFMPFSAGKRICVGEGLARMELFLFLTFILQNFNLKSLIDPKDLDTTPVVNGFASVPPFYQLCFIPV
With `CCNc1ncc2nc(-c3ccc(F)cc3)c(=O)n(C)c2n1` the AC50 was “inactive”.
With `O=C(c1cnc(N2CCN(c3ncccn3)CC2)c2ccccc12)N1CCN(c2ccccn2)CC1` the AC50 was 5.01 µM (active).
With `NC(=O)C1(N2CCCCC2)CCN(C(=O)c2cccn3c(=O)c4cc(Cl)ccc4nc23)CC1` the AC50 was 14.1 µM (active).
`O=C(CSCc1c(F)cccc1Cl)NCC1CCCO1` (stereo not given) was tested, and the AC50 was 11.2 µM (active).
In the case of `O=C(O)NCC1CCCCC1` (tested in a mixture with another compound), the activity, negative = inhibition is reported as -22.4% [at 11.4 µM] (inactive).
For `O=c1c(C=Nc2cccc(C(F)(F)F)c2)c[nH]n1-c1cccc(Cl)n1`, the AC50 was “inactive”.
In the case of `Cn1cccc1C(=O)N1CCC2(CC1)CN(C(c1ccccc1)c1ccccc1)C2`, the AC50 is reported as “inactive”.
In the case of `CC(C)NC(=O)c1ccc2c(=O)n(Cc3ccco3)c(=S)[nH]c2c1`, the AC50 is reported as “inactive”.
With `CC1CCC(C(=O)O)([C@H](Br)C(=O)O)CC1` (stereo not given in full) the activity, negative = inhibition was -0.894% [at 11.4 µM] (inactive).
`Cc1ccc2cc(C(=O)O)c(C)nc2c1` was tested, and the AC50 was “inactive”.
In the case of `Cn1c(SC2=CS(=O)(=O)c3ccccc32)nc2ccccc21`, the AC50 is reported as 17.8 µM (active).
For `NC(N)=NN=Cc1c(Cl)cccc1Cl`, the AC50 was “inactive”.
In the case of `O=C(CSCc1ccccc1Cl)NN1C(=O)c2ccccc2C1=O`, the AC50 is reported as 10 µM (active).
For `Cc1cc(O)c(C(C)C)cc1C1(c2cc(C(C)C)c(O)cc2C)OC(=O)c2ccccc21`, the AC50 was 3.16 µM (active).
In the case of `O=C(c1ccc([N+](=O)[O-])cc1)[C@@H](Br)[C@@H](Br)c1ccnc2ccccc12`, the AC50 is reported as 1.26 µM (active).
For `CC(C)NC(=O)N1CC2(CCN(C(=O)c3ccncc3)CC2)C1`, the AC50 was “inactive”.
With `CCOC(=O)c1c(NC(=O)Cn2cc([N+](=O)[O-])cn2)sc2c1CCC2` the AC50 was 2 µM (active).
With `COCCn1c(=O)c(-c2ccc(OC)cc2)nc2cnc(N3CCNCC3)nc21` the AC50 was “inactive”.
In the case of `CCn1c(SCC(=O)N/N=C/C=C\c2ccccc2[N+](=O)[O-])nnc1-c1ccccc1`, the AC50 is reported as 14.1 µM (active).
In the case of `Cc1csc(NC(=O)CCNS(=O)(=O)c2ccc3c(c2)c(=O)n(C)c(=O)n3C)n1`, the AC50 is reported as “inactive”.
For `Cc1cccc(N2CCN(CC(=O)Nc3ccc(-n4cnnn4)cc3)CC2)c1C`, the AC50 was “inactive”.
For `Cc1nc(N=Nc2ccc(S(=O)(=O)O)cc2S(=O)(=O)O)c(COP(=O)(O)O)c(C=O)c1O`, the AC50 was “inactive”.
In the case of `C=C1C(=O)C=C2CN(C(=O)c3ccccc3)[C@@](Cc3ccc(F)cc3)(C(=O)OC)[C@@H]12`, the AC50 is reported as 5.01 µM (active).
With `C[N+](C)(C)c1ccc([C@H](N)C(=O)O)cc1` the activity, negative = inhibition was -19.4% [at 11.4 µM] (inactive).
`COc1ccc(CCNc2nc(-c3cccnc3)cs2)cc1OC` was tested, and the AC50 was 1.41 µM (active).
In the case of `O=C(c1ccc(COc2ccc(F)cc2)o1)n1cccn1`, the AC50 is reported as 3.55 µM (active).
In the case of `COC(=O)[C@@H]1C[C@H]1[C@@H](NC(=O)c1cc(C)on1)c1ccccc1`, the AC50 is reported as 15.8 µM (active).
With `C(=Nc1cnc2ccccc2c1)c1ccc2ccccc2n1` the activity, negative = inhibition was 34% [at 11.4 µM] (inactive).
In the case of `CCOC(=O)C1=C(C)NC(=S)NC1c1cccc(O)c1` (stereo not given), the AC50 is reported as 25.1 µM (active).
For `Cn1c(=O)c2[nH]c(CCC(=O)O)nc2n(C)c1=O`, the activity, negative = inhibition was 12% [at 11.4 µM] (inactive).
For `CC(C)(Oc1ccc(Cl)cc1)C(=O)Nc1ccncc1`, the AC50 was 0.0562 µM (active).
For `CCc1ccc(/C=C\C(=O)N2CCc3ccccc3C2)cc1`, the AC50 was 4.47 µM (active).
In the case of `Clc1cccc(Nc2nnc(-c3ccccc3)c3ccccc23)c1`, the AC50 is reported as 0.794 µM (active).
`Cn1c(=O)c(-c2ccc(F)cc2)nc2cnc(N3CCOCC3)nc21` was tested, and the AC50 was “inactive”.
`COc1ccccc1/C=C/C=N/N1CCN(Cc2cccc3ccccc23)CC1` was tested, and the AC50 was 14.1 µM (active).
`c1ccc(CSc2nnc3c4ccccc4c4ccccc4c3n2)cc1` was tested, and the activity, negative = inhibition was -34.7% [at 11.4 µM] (inactive).
`COc1ccc(OC)c2[nH]c(=O)c(CCNC(=O)COc3ccccc3)cc12` was tested, and the AC50 was 14.1 µM (active).
In the case of `O=C(Cc1ccc(Cl)cc1)N1CCN(C(=O)c2ccco2)CC1`, the AC50 is reported as 7.94 µM (active).
For `c1cn(-c2ncnc3ccc(-c4ccoc4)cc23)cn1`, the AC50 was 10 µM (active).
`CCc1cccc2c(C=C(C#N)C#N)cn(CC(=O)N3CCCCC3)c12` was tested, and the AC50 was “inactive”.
With `CCC(C)C(NS(=O)(=O)c1ccc(C)cc1)C(=O)Oc1ccc2c3c(c(=O)oc2c1)CCC3` (stereo not given) the AC50 was 3.98 µM (active).
In the case of `Cc1cccc(N2CCN(C(=O)CCCn3c(=S)[nH]c4cc5c(cc4c3=O)OCO5)CC2)c1C`, the AC50 is reported as 2.82 µM (active).
`O=C(COc1ccccc1Cl)NC(=S)Nc1cccc(NC(=O)c2ccccc2Cl)c1` was tested, and the AC50 was 0.631 µM (active).
For `COc1ccccc1-c1ccc2ncnc(N3CCOCC3)c2c1`, the AC50 was 1.26 µM (active).
With `COc1cc(/C=C/C(=O)O)cc(S(=O)(=O)NCCCO)c1OC` the AC50 was “inactive”.
For `CCCCSC(=S)N(C)C1CCS(=O)(=O)C1` (stereo not given), the AC50 was 3.98 µM (active).
`CCC(=O)NNc1cc(=O)c2c(=O)n(C)c(=O)n(C)c2[nH]1` was tested, and the AC50 was “inactive”.
In the case of `O=C(O)C1=CCNCC1`, the AC50 is reported as “inactive”.
`CC(C)c1ccc(C(=O)CC2(O)C(=O)N(CN3CCOCC3)c3ccccc32)cc1` (stereo not given) was tested, and the AC50 was 2.24 µM (active).
In the case of `c1ccc(-c2cccc(N3CCC4(CCNCC4)CC3)c2)cc1`, the AC50 is reported as “inactive”.
In the case of `O=C(/C=C/c1ccccc1)NC(NC(=S)Nc1ccc(Cl)cc1)C(Cl)(Cl)Cl` (stereo not given), the AC50 is reported as 3.55 µM (active).
`COc1ccc(C(=O)N2CCC3(CC2)CCN(c2ccncc2)CC3)cc1` was tested, and the AC50 was “inactive”.
With `C[C@@](N)(Cc1ccc(O)c(O)c1)C(=O)O` the AC50 was “inactive”.
In the case of `Cn1nc(C(=O)NC2CCCCC2)c2ccccc2c1=O`, the AC50 is reported as “inactive”.
For `Cc1nnc(-c2cccc(Br)c2)c2cn(-c3ccccc3Cl)nc12`, the AC50 was 1.78 µM (active).
With `COc1ccc(C(C(=O)NC2CCCCC2)N(C(=O)c2sc(C)nc2C)c2ccc(OC)cc2)cc1` (stereo not given) the AC50 was 14.1 µM (active).
For `CSc1nnc(-c2sccc2OCc2ccccc2)n1C`, the AC50 was 17.8 µM (active).
With `O=C(NC(=S)Nc1cccc(Cl)c1N1CCCCC1)c1cccs1` the AC50 was 2.51 µM (active).
For `Cc1ccc(C(=O)Nc2ccccc2Oc2ccccc2)cc1[N+](=O)[O-]`, the AC50 was 3.16 µM (active).
With `CC(=O)NCCNc1nc(-c2ccccc2C)nc2ccccc12` the AC50 was “inactive”.
With `CC1CC(C)CN(C/C=C/c2ccccc2[N+](=O)[O-])C1` (stereo not given) the AC50 was 7.08 µM (active).
With `Cc1ccc(CN(C(=O)c2cc3ccccc3oc2=O)C2CCS(=O)(=O)C2)cc1` (stereo not given) the AC50 was 14.1 µM (active).
In the case of `CN(C(=O)Cn1nnc(-c2cccc(C(F)(F)F)c2)n1)C1CCCCC1`, the AC50 is reported as “inactive”.
In the case of `Cc1c(C(=O)NCCC2=CCCCC2)cccc1[N+](=O)[O-]`, the AC50 is reported as 10 µM (active).
For `Cc1c(OC(=O)c2ccc([N+](=O)[O-])cc2)c2c(c[n+]1C)COC(C)(C)OC2`, the AC50 was “inactive”.
For `O=C(COc1cccc2ccccc12)NNC(=O)c1cccs1`, the AC50 was 10 µM (active).
In the case of `COc1cc(NC(=O)Cc2c(C(=O)O)[nH]c3ccccc23)cc(OC)c1OC`, the AC50 is reported as “inactive”.
For `COc1cccc(-c2cncnc2NCCc2cnc[nH]2)c1`, the AC50 was 0.01 µM (active).
In the case of `COC(=O)c1ccc(C(NC(=O)c2ccccc2)[C@]2(C)C[C@H]2C2CCCCC2)cc1` (stereo not given in full), the AC50 is reported as 2.51 µM (active).
`Cn1cc(-c2nc3cnc(Oc4ccccc4)nc3n(C)c2=O)c2ccccc21` was tested, and the AC50 was “inactive”.
With `CN[C@@H]1NC(=O)c2ccccc2N1Cc1ccc(F)cc1` the activity, negative = inhibition was -2.68% [at 11.4 µM] (inactive).
In the case of `COc1cccc(-c2ccc3ncnc(NCc4ccc(OC)cc4OC)c3c2)c1`, the AC50 is reported as 10 µM (active).
`Oc1cc2c(cc1O)[C@H](c1ccccc1)CNCC2` was tested, and the AC50 was “inactive”.
With `O=C(Nc1nnc(SCc2ccc(Cl)cc2)s1)c1ccco1` the AC50 was 4.47 µM (active).
For `O=S(=O)(Nc1ccc2oc(-c3ccccc3)nc2c1)c1ccccc1`, the AC50 was 0.631 µM (active).
For `COCC(=O)N1CCC2(CCCN(C(=O)Nc3cccc(C#N)c3)C2)CC1`, the AC50 was “inactive”.
With `N[C@@H](CS(=O)O)C(=O)O` the AC50 was “inactive”.
With `O=C(N/N=C/c1ccc(Cl)cc1Cl)Nc1ccccc1` the AC50 was 2.82 µM (active).
`COc1ccc2c(c1)c(CC(=O)OCC(=O)O)c(C)n2C(=O)c1ccc(Cl)cc1` was tested, and the AC50 was “inactive”.
In the case of `O=c1n(-c2ccccc2)c(=O)n2n1CC[C@H]1/C(=N\OCc3ccccc3)[C@H]3O[C@@H]3[C@@H](O)[C@@H]12`, the activity, negative = inhibition is reported as 44.7% [at 11.4 µM] (inactive).
In the case of `Cc1nc2cnc(Oc3cccc(Cl)c3)nc2n(CCC#N)c1=O`, the AC50 is reported as “inactive”.
In the case of `O=c1c2ccccc2nc2n1CCc1c-2[nH]c2ccccc12`, the AC50 is reported as “inactive”.
`Cc1cccc(NC(=S)NC(=O)c2cc(-c3ccccc3)nc3ccccc23)c1` was tested, and the AC50 was 1.58 µM (active).
For `COc1ccc2[nH]cc(CCNc3ccnc(-c4ccccc4C(F)(F)F)n3)c2c1`, the AC50 was 25.1 µM (active).
In the case of `Nc1nc(SC/C=C\c2ccccc2)c2[nH]cnc2n1`, the AC50 is reported as 1.58 µM (active).
`O=C(N/N=C/C1C(c2ccccc2)C1(Cl)Cl)c1cccc(Br)c1` (stereo not given) was tested, and the AC50 was 7.08 µM (active).
In the case of `Cc1nc2cnc(N(C)C)nc2n(C)c1=O`, the AC50 is reported as “inactive”.
In the case of `NC(=O)CNC(=O)[C@@H]1CC2(CC(c3ccc(Cl)cc3)=NO2)CN1C(=O)c1ccccc1` (stereo not given in full), the AC50 is reported as “inactive”.
`CCCCC(=O)Nc1ccc(C)c(O)c1` was tested, and the AC50 was 15.8 µM (active).
`Cc1ccc(SCC(=O)Nc2cccc(NC(=O)c3ccco3)c2)cc1` was tested, and the AC50 was 7.08 µM (active).
In the case of `CN1CCN2c3ncccc3Cc3ccccc3C2C1` (stereo not given), the AC50 is reported as 0.0501 µM (active).
In the case of `C[C@@H]1CN2[C@H](c3ccc(Br)cc3)[C@H](C)CC[C@H]2C(=O)O1`, the activity, negative = inhibition is reported as -28.6% [at 11.4 µM] (inactive).
For `ClC(=Nc1cccc2ccccc12)N(c1ccccc1)c1ccccc1`, the AC50 was 2.51 µM (active).
In the case of `CSc1nc2ccccc2cc1/C=C(\C#N)c1cccc(C)c1`, the AC50 is reported as 3.55 µM (active).
With `COc1ccc(-c2nc3cnc(Nc4cccc(OC)c4)nc3n(CCC#N)c2=O)cc1` the AC50 was “inactive”.
